B1: unnamed (peptide)
chain: KLSRGRYGLPLSSRP
B2: unnamed (peptide)
chain: YRRKSIPFAPHQITA

target: SpBzz1-D2; experiment: SPOT peptide array binding signal intensity (averaged, normalized) (arbitrary units (background-subtracted, floor 0; scale differs between SH3 domains)); higher = stronger binding of the SH3 domain to the peptide
Description: (§1)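 GST-tagged SH3 domains from S. cerevisiae (Sc), A. gossypii (Ag), C. albicans (Ca) and S. pombe (Sp) were incubated at 10 ug/ml overnight at 4 C on cellulose SPOT membranes carrying 292 synthetic 15-mer peptides mined from the S. cerevisiae proteome (cysteines replaced by serines). Binding was detected with anti-GST antibody, HRP secondary and chemiluminescence, quantified with Genespotter, and reported as normalized spot intensities averaged over biological replicates.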

Binder	SPOT peptide array binding signal intensity
B1	≤ 0
B2	0.5

target: SpCyk3; experiment: as above
Description: as §1

Binder	SPOT peptide array binding signal intensity
B1	6.5
B2	≤ 0

target: SpHof1; experiment: as above
Description: as §1

Binder	SPOT peptide array binding signal intensity
B1	88.8
B2	25.8

target: SpHof1-2; experiment: as above
Description: as §1

Binder	SPOT peptide array binding signal intensity
B1	10.5
B2	1.5

target: SpHof1-3; experiment: as above
Description: as §1

Binder	SPOT peptide array binding signal intensity
B1	326
B2	106

target: SpHse1; experiment: as above
Description: as §1

Binder	SPOT peptide array binding signal intensity
B1	150
B2	88.2

target: SpLsb1; experiment: as above
Description: as §1

Binder	SPOT peptide array binding signal intensity
B1	110
B2	4.5

target: SpLsb4; experiment: as above
Description: as §1

Binder	SPOT peptide array binding signal intensity
B1	48.5
B2	48

target: SpMyo1; experiment: as above
Description: as §1

Binder	SPOT peptide array binding signal intensity
B1	2
B2	5.5

target: SpNbp2; experiment: as above
Description: as §1

Binder	SPOT peptide array binding signal intensity
B1	38
B2	64

target: SpPex13; experiment: as above
Description: as §1

Binder	SPOT peptide array binding signal intensity
B1	1
B2	19

target: SpRvs167; experiment: as above
Description: as §1

Binder	SPOT peptide array binding signal intensity
B1	4.33
B2	6.33

target: SpSla1-D1-D2; experiment: as above
Description: as §1

Binder	SPOT peptide array binding signal intensity
B1	≤ 0
B2	≤ 0

target: SpSla1-D3; experiment: as above
Description: as §1

Binder	SPOT peptide array binding signal intensity
B1	≤ 0
B2	11

target: AgAbp1; experiment: as above
Description: as §1

Binder	SPOT peptide array binding signal intensity
B2	34

target: AgBbc1; experiment: as above
Description: as §1

Binder	SPOT peptide array binding signal intensity
B2	11.5

target: AgBem1-D1; experiment: as above
Description: as §1

Binder	SPOT peptide array binding signal intensity
B2	21.5

target: AgBzz1-D1; experiment: as above
Description: as §1

Binder	SPOT peptide array binding signal intensity
B2	99.5

target: AgBzz1-D2; experiment: as above
Description: as §1

Binder	SPOT peptide array binding signal intensity
B2	34

target: AgCyk3; experiment: as above
Description: as §1

Binder	SPOT peptide array binding signal intensity
B2	1

target: AgFus1; experiment: as above
Description: as §1

Binder	SPOT peptide array binding signal intensity
B2	131

target: AgHof1; experiment: as above
Description: as §1

Binder	SPOT peptide array binding signal intensity
B2	5.5

target: AgHse1; experiment: as above
Description: as §1

Binder	SPOT peptide array binding signal intensity
B2	162

target: AgLsb1; experiment: as above
Description: as §1

Binder	SPOT peptide array binding signal intensity
B2	25.8

target: AgLsb4; experiment: as above
Description: as §1

Binder	SPOT peptide array binding signal intensity
B2	24

target: AgMyo5; experiment: as above
Description: as §1

Binder	SPOT peptide array binding signal intensity
B2	≤ 0

target: AgNbp2; experiment: as above
Description: as §1

Binder	SPOT peptide array binding signal intensity
B2	62.5

target: AgRvs167; experiment: as above
Description: as §1

Binder	SPOT peptide array binding signal intensity
B2	3.67

target: AgSho1; experiment: as above
Description: as §1

Binder	SPOT peptide array binding signal intensity
B2	16.5

target: AgSla1-D1-D2; experiment: as above
Description: as §1

Binder	SPOT peptide array binding signal intensity
B2	39

target: AgSla1-D3; experiment: as above
Description: as §1

Binder	SPOT peptide array binding signal intensity
B2	2.5

target: CaAbp1-D1; experiment: as above
Description: as §1

Binder	SPOT peptide array binding signal intensity
B2	187

target: CaAbp1-D2; experiment: as above
Description: as §1

Binder	SPOT peptide array binding signal intensity
B2	116

target: CaBbc1; experiment: as above
Description: as §1

Binder	SPOT peptide array binding signal intensity
B2	41.5

target: CaBem1-D1; experiment: as above
Description: as §1

Binder	SPOT peptide array binding signal intensity
B2	24

target: CaBzz1-D1; experiment: as above
Description: as §1

Binder	SPOT peptide array binding signal intensity
B2	182

target: CaBzz1-D2; experiment: as above
Description: as §1

Binder	SPOT peptide array binding signal intensity
B2	148

target: CaCyk3; experiment: as above
Description: as §1

Binder	SPOT peptide array binding signal intensity
B2	6

target: CaFus1; experiment: as above
Description: as §1

Binder	SPOT peptide array binding signal intensity
B2	159

target: CaHof1; experiment: as above
Description: as §1

Binder	SPOT peptide array binding signal intensity
B2	2

target: CaHse1; experiment: as above
Description: as §1

Binder	SPOT peptide array binding signal intensity
B2	16.8

target: CaLsb1; experiment: as above
Description: as §1

Binder	SPOT peptide array binding signal intensity
B2	3

target: CaLsb4; experiment: as above
Description: as §1

Binder	SPOT peptide array binding signal intensity
B2	13

target: CaMyo5; experiment: as above
Description: as §1

Binder	SPOT peptide array binding signal intensity
B2	0.5

target: CaNbp2; experiment: as above
Description: as §1

Binder	SPOT peptide array binding signal intensity
B2	161

target: CaRvs167; experiment: as above
Description: as §1

Binder	SPOT peptide array binding signal intensity
B2	15.7

target: CaRvs167-3; experiment: as above
Description: as §1

Binder	SPOT peptide array binding signal intensity
B2	18.5

target: CaSho1; experiment: as above
Description: as §1

Binder	SPOT peptide array binding signal intensity
B2	70

target: CaSla1-D1-D2; experiment: as above
Description: as §1

Binder	SPOT peptide array binding signal intensity
B2	118

target: CaSla1-D3; experiment: as above
Description: as §1

Binder	SPOT peptide array binding signal intensity
B2	2.5

target: ScAbp1; experiment: as above
Description: as §1

Binder	SPOT peptide array binding signal intensity
B2	53

target: ScBbc1; experiment: as above
Description: as §1

Binder	SPOT peptide array binding signal intensity
B2	9.25

target: ScBem1-D1; experiment: as above
Description: as §1

Binder	SPOT peptide array binding signal intensity
B2	29.5

target: ScBzz1-D1; experiment: as above
Description: as §1

Binder	SPOT peptide array binding signal intensity
B2	66

target: ScBzz1-D2; experiment: as above
Description: as §1

Binder	SPOT peptide array binding signal intensity
B2	90

target: ScCyk3; experiment: as above
Description: as §1

Binder	SPOT peptide array binding signal intensity
B2	10

target: ScFus1; experiment: as above
Description: as §1

Binder	SPOT peptide array binding signal intensity
B2	89

target: ScHof1; experiment: as above
Description: as §1

Binder	SPOT peptide array binding signal intensity
B2	3.5

target: ScHse1; experiment: as above
Description: as §1

Binder	SPOT peptide array binding signal intensity
B2	380

target: ScLsb1; experiment: as above
Description: as §1

Binder	SPOT peptide array binding signal intensity
B2	0.25

target: ScLsb2; experiment: as above
Description: as §1

Binder	SPOT peptide array binding signal intensity
B2	25

target: ScLsb3; experiment: as above
Description: as §1

Binder	SPOT peptide array binding signal intensity
B2	20

target: ScLsb4; experiment: as above
Description: as §1

Binder	SPOT peptide array binding signal intensity
B2	6

target: ScMyo3; experiment: as above
Description: as §1

Binder	SPOT peptide array binding signal intensity
B2	0.5

target: ScMyo5; experiment: as above
Description: as §1

Binder	SPOT peptide array binding signal intensity
B2	6

target: ScNbp2; experiment: as above
Description: as §1

Binder	SPOT peptide array binding signal intensity
B2	160

target: ScPex13; experiment: as above
Description: as §1

Binder	SPOT peptide array binding signal intensity
B2	185

target: ScRvs167; experiment: as above
Description: as §1

Binder	SPOT peptide array binding signal intensity
B2	33.3

target: ScSho1; experiment: as above
Description: as §1

Binder	SPOT peptide array binding signal intensity
B2	145

target: ScSla1-D1-D2; experiment: as above
Description: as §1

Binder	SPOT peptide array binding signal intensity
B2	166

target: ScSla1-D3; experiment: as above
Description: as §1

Binder	SPOT peptide array binding signal intensity
B2	4.25

target: SpAbp1-D1; experiment: as above
Description: as §1

Binder	SPOT peptide array binding signal intensity
B2	99

target: SpBbc1; experiment: as above
Description: as §1

Binder	SPOT peptide array binding signal intensity
B2	2

target: SpBzz1-D1; experiment: as above
Description: as §1

Binder	SPOT peptide array binding signal intensity
B2	189

— the supplement of paper PMC4466140
